Results filed as inconclusive are left out. Values without a mark were called inactive. The call rests on the fitted dose curve; in most records, active means well fitted activation curve with a large enough effect in the signal ratio in the repeat runs (not every such curve was filed as active); inconclusive means weak or mixed curves, or effect the other way; inactive means no such curve, though single readings can be large or run the other way; the % refers to the signal ratio.
On the % scale 0 is the no-effect control and ±100 the full control effect.

For the test, the target named is Peroxisome proliferator-activated receptor gamma (Homo sapiens) (UniProt P37231). The test can be described thus: qHTS assay to identify small molecule agonists of the peroxisome proliferator-activated receptor gamma (PPARg) signaling pathway (AID 743094). Conditions: HEK293H PPARg-UAS-bla, beta-lactamase FRET ratio, 17 h; series mostly up to 57 µM; activation: at the top concentration. An excerpt: U.S. Tox21 Program National Center for Advancing Translational Sciences [NCATS] NIH Chemical Genomics Center [NCGC] U.S. Environmental Protection Agency [EPA] National Institutes of Environmental Health Sciences [NIEHS] National Toxicology Program [NTP] U.S. Food and Drug Administration [FDA] Tox21 Assay Overview: The peroxisome proliferator-activated receptors (PPARs) are lipid-activated transcription factors of the nuclear receptor superfamily with three distinct subtypes namely PPAR alpha, PPAR delta (also called PPAR beta) and PPAR gamma (PPARg). All these subtypes heterodimerize with Retinoid X receptor (RXR) and these heterodimers regulate transcription of various genes. PPAR-gamma receptor (glitazone receptor) is involved in the regulation of glucose and lipid metabolism. To identify the compounds that activate PPAR-gamma signaling, GeneBLAzer PPAR gamma UAS-bla HEK293H cell line (Invitrogen, Carlsbad, CA, USA) containing a beta-lactamase reporter gene under control of the control of an upstream activator sequence (UAS) stably integrated into HEK293H cells was used to screen Tox21 compound library.
Peroxisome proliferator-activated receptor gamma (Homo sapiens), sequence (P37231 whole entry, looked up): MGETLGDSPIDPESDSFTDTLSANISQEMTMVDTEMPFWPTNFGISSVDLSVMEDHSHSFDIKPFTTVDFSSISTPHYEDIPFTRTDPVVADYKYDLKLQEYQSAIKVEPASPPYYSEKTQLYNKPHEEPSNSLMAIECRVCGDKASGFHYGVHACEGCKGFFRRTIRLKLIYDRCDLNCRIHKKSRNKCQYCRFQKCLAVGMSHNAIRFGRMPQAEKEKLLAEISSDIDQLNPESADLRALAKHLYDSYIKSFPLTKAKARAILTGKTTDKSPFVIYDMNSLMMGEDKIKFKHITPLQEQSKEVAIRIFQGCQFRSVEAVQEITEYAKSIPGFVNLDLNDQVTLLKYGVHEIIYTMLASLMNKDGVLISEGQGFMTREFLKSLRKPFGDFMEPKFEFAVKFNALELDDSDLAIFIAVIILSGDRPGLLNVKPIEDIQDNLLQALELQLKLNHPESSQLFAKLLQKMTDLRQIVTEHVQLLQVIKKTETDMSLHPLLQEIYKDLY
Tox21 Assay Protocol Summary: PPARg-bla cells were dispensed at 3000 cells/6uL/well in 1536-well black wall/clear bottom plates using a Multidrop Combi (Thermo Fisher Scientific, Waltham, MA) dispenser. After the assay plates were incubated at 37C and 5% CO2 for 5 h, 23 nL of compounds dissolved in DMSO, positive controls or DMSO only was transferred to the assay plate by a Pintool station (Kalypsys, San Diego, CA). The assay plates were incubated at 37C for 17 h. After 1 uL of LiveBLAzerTM B/G FRET substrate was added using a Bioraptr Flying Reagent Dispenser (FRD) workstation (Beckman Coulter, Indianapolis, IN, USA), the plates were incubated at room temperature for 1 h, and fluorescence intensity was measured by an Envision plate reader (PerkinElmer, Shelton, CT).
As for `CCO[Si](CCCN=C=O)(OCC)OCC`, the “activation” value is -6.25%.

On to `OC[C@H]1O[C@@H]2O[C@H]3[C@H](O)[C@@H](O)[C@@H](O[C@H]4[C@H](O)[C@@H](O)[C@@H](O[C@H]5[C@H](O)[C@@H](O)[C@@H](O[C@H]6[C@H](O)[C@@H](O)[C@@H](O[C@H]7[C@H](O)[C@@H](O)[C@@H](O[C@H]8[C@H](O)[C@@H](O)[C@@H](O[C@H]9[C@H](O)[C@@H](O)[C@@H](O[C@H]1[C@H](O)[C@H]2O)O[C@@H]9CO)O[C@@H]8CO)O[C@@H]7CO)O[C@@H]6CO)O[C@@H]5CO)O[C@@H]4CO)O[C@@H]3CO`, for which the “activation” value was 0% [at 26.2 µM].

Take `CCCOc1ccccc1-c1nc2n[nH]nc2c(=O)[nH]1`: the “activation” value is 1.43%.

Take `C[C@H](O)C(=O)Nc1c(I)c(C(=O)NC(CO)CO)c(I)c(C(=O)NC(CO)CO)c1I`: the “activation” value was 2.47% [at 26.2 µM].

With `CC(=O)NC(Cc1ccccc1)C(=O)O` (stereo not given), the “activation” value is 2.32%.

Turning to `C=C(C)C(=O)NCCCN(C)C`, the “activation” value is -3.46%.

On to `CCCC(C)CO` (stereo not given), for which the “activation” value is -0.0511%.

As for `Cc1cc(C)c(NC(=O)CN(CC(=O)O)CC(=O)O)c(C)c1Br`, the “activation” value was -2.22%.

As for `CCCCCOC(=O)Nc1nc(=O)n([C@@H]2O[C@H](C)[C@@H](O)[C@H]2O)cc1F`, the “activation” value is -1.6%.

As for `NCCNC(=O)c1ccc(Cl)cn1`, the “activation” value was 1.02%.

On to `CC(C)(C)C(=O)/C=C/c1ccc(Cl)cc1`, for which the “activation” value was 8.96%.

With `CC(C)c1ccc2oc3nc(N)c(C(=O)O)cc3c(=O)c2c1`, the “activation” value was 0.125%.

In the case of `CCCCNc1ccccc1`, the “activation” value is 5.32%.

Consider `Nc1nc2c(ncn2CCC(CO)CO)c(=O)[nH]1`, for which the “activation” value is 4.55%.

For `O=C(O)/C=C/c1ccc(Cn2ccnc2)cc1`, the “activation” value was 0.827% [at 26.2 µM].

For the molecule `Oc1ccc2c(c1)OC[C@@H](N1CCC(O)(c3ccc(F)cc3)CC1)[C@H]2O`, the “activation” value was 3.32%.

`CC(C)CCOC(=O)CC(C)C`: the “activation” value is -5.74%.

In the case of `CC1=CC(=O)CCC1`, the “activation” value was -5.31%.

In the case of `CCN1CCCC(OC(=O)C(c2ccccc2)c2ccccc2)C1` (stereo not given), the “activation” value was -3.29% [at 26.2 µM].

For the molecule `Cn1cnc2c(=O)[nH]c(N)nc21`, the “activation” value is 0.275%.

`CCCCOCC(C)OCC(C)O` (stereo not given): the “activation” value is -2.57% [at 78.9 µM].

Take `Fc1ccccc1-c1ccccc1`: the “activation” value is -6.4% [at 78.9 µM].

On to `CC(C)[C@H](N)C(=O)OCCOCn1cnc2c(=O)[nH]c(N)nc21`, for which the “activation” value was -2.6%.

In the case of `N#CCc1ccccc1[N+](=O)[O-]`, the “activation” value was -0.153%.

Take `Cc1c(C)n(CCN(C)C)c2ccc(C(=O)OCCN(C)C)cc12`: the “activation” value was -0.395%.

Consider `O=[N+]([O-])c1ccc(CCO)cc1`, for which the “activation” value is 1.04%.

For `Cc1cc(C)cc(OCC2CNC(=O)O2)c1` (stereo not given), the “activation” value is 2.27%.

As to `CO[Si](OC)(OC)OC`, the “activation” value is 0.898%.

On to `CSc1nc(NC2CC2)nc(NC(C)(C)C)n1`, for which the “activation” value is -5.23%.

`C=CCSCC1Nc2cc(Cl)c(S(N)(=O)=O)cc2S(=O)(=O)N1` (stereo not given): the “activation” value was 1.6%.

Regarding `CCCCCCCCCCCCCCCCCC(=O)OCCCCCCCCCCCCCC(C)C`, the “activation” value was 4.28%.

On to `CCCC=O`, for which the “activation” value was -7.12%.

On to `CC(C)COC(=O)C(C)C`, for which the “activation” value was 4.45%.

Consider `COCc1ccc(COC)cc1`, for which the “activation” value is -3.57%.

On to `CCCc1ccc(N)cc1`, for which the “activation” value was -6.08%.

Consider `C1C2OC2C2C1C1CC2C2OC12` (stereo not given), for which the “activation” value is -3.97% [at 78.9 µM].

Regarding `CC(C)CCCCCCN`, the “activation” value is 0.213%.

For `CC(C)(O)C(=O)c1ccc(OCCO)cc1`, the “activation” value was -6.78%.

With `Nc1cc(N)cc(C(=O)O)c1`, the “activation” value is -2.44%.

As for `O=C(O)c1ccccc1S`, the “activation” value is -2.69%.
